Results: PubChem BioAssay (NCI)
Compounds without any hit were thinned out: in the full panel of roughly 83,000, 20% have a hit.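 How to read the values: 0–100, growth inhibition (40 = 60% inhibited); 0, no net growth; -100 to 0, cell death (-40 = 40% of starting cells died; -100 = all dead).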 Unmarked numbers belong to inactive results. Activity calls are given as the source filed them. Rule for the calls: active = growth percent below 10; inactive = the rest.

Test system: LOX IMVI melanoma
Test: NCI-60 one-dose screen, 48 h (100 = growth as untreated, 0 = no growth, -100 = all killed)
Details: 10 µM

Row | SMILES | growth
1 | CCCCCCCNc1nc(C=O)ncc1-c1ccc(C(F)(F)F)cc1 | 90.7%
2 | CCCCCCN1CCN(Cc2ccc(N(CC)CC)cc2)C(=O)C1=O | 45.2%
3 | O=C(Nc1cccc(-n2cc(-c3ccncc3)c(-c3ccc(O)c(Cl)c3)n2)c1)Nc1ccc(Cl)c(Cl)c1 | -34.4% (active)
4 | S=C1SCC(c2ccccc2)S1 (centres undefined) | 103%
5 | COc1cccc(C(=O)Nc2ccc(CN3CCc4nc5cc(OC)c(OC)cc5cc43)cc2)c1 | 31.3%
6 | COc1ccc(-c2nn(-c3cccc(NC(=O)c4cc(C(F)(F)F)cc(C(F)(F)F)c4)c3)cc2-c2ccncc2)cc1Cl | 80.3%
7 | O=C(Nc1ccccc1)Nc1cccc(-n2cc(-c3ccncc3)c(-c3ccc(O)c(Cl)c3)n2)c1 | 47.7%
8 | N#CCCN1C/C(=C/c2ccc(Cl)cc2)C(=O)/C(=C/c2ccc(Cl)cc2)C1 | -80.4% (active)
9 | COc1ccc(-c2nn(-c3cccc(NC(=O)c4cccc(C(F)(F)F)c4)c3)cc2-c2ccncc2)cc1Cl | 28.6%
10 | COc1ccc([N+](=O)[O-])c(C(=O)O)c1 | 98.5%
11 | CN(C)CCN=c1nc2c(c(N)n1-c1ccccc1)c(=S)n(-c1ccccc1)c(=S)n2-c1ccccc1 | -61.4% (active)
12 | O=C(Nc1cccc(-n2cc(-c3ccncc3)c(-c3ccc(O)c(Cl)c3)n2)c1)c1cccc(C(F)(F)F)c1 | 33%
13 | COc1cccc(NC(=O)c2sc3nc4c(cc3c2N)C(O)CCC4)c1 (centres undefined) | 25.8%
14 | O=S(=O)(NCCCNc1nccc(-c2c(-c3ccc(F)cc3)nc3sccn23)n1)c1ccc2ccccc2c1 | 37.3%
